Results on eight molecules are retold here after PubChem BioAssay (NCATS).

Molecules are shown by their SMILES. Results filed as inconclusive are left out. Calls of active or inactive are those of the source. Unless noted, calls follow the shape of the full dose curve.

Assay [1] deals with Glucocorticoid receptor (Homo sapiens) (UniProt P04150). Briefly: qHTS assay for small molecule agonists of glucocorticoid receptor signaling (AID 588532; active = well fitted curve in the direction sought with a large enough effect in the signal ratio, with a control signal flat; the % refers to the signal ratio;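 also: 100% = dexamethasone at 0.1 µM and 0% = DMSO only wells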). The note with it: HeLa MMTV-bla, beta-lactamase ratio, agonist, 18 h; activation: stronger effect = higher value, percent of dexamethasone control, DMSO zero. The gist of the method:
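Quantitative HTS using CellSensor MMTV-bla HeLa cells in charcoal/dextran-treated serum; compounds tested up to 92 uM. After 18 h at 37 C, CCF4 dye reported reporter induction.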
For orientation: qHTS replaces the single test concentration by a dilution series.

For assay [2] the target is unchanged. Briefly: qHTS assay for small molecule antagonists of glucocorticoid receptor signaling (AID 588533; active = well fitted inhibition curve with a large enough effect in the signal ratio, with a control signal flat, not every such curve was filed as active; the % refers to the signal ratio;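 also: cells stimulated with 2 nM dexamethasone as agonist; % is scaled to controls: 0 for no effect and ±100 for the full control effect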). The procedure, abridged: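 Antagonist-mode qHTS: compound titrations added to GRE-bla HeLa cells, then dexamethasone 2 nM final; 18 h, 37 C. CCF4 FRET fluorescence normalized to dexamethasone and DMSO; IC50 from Hill fit.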
In assay [3] the target is Peroxisome proliferator-activated receptor delta (Homo sapiens) (UniProt Q03181). Description: qHTS assay for small molecule agonists of peroxisome proliferator-activated receptor delta signaling (AID 588534).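 Also: 0% = DMSO basal wells and 100% = positive control agonist at 10 µM.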 The procedure, abridged:
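Reporter cells were plated and held 5 hrs at 37 C before compounds were added. After 18 hrs at 37 C, CCF4 dye was loaded for 2 hrs at RT and fluorescence measured.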

A short description of assay [4]: qHTS assay for small molecule antagonists of peroxisome proliferator-activated receptor delta signaling (AID 588535; active = well fitted inhibition curve with a large enough effect in the signal ratio, with a control signal flat, not every such curve was filed as active; the % refers to the signal ratio;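 as to max response: cells co-treated with a PPAR-delta agonist as stimulator during compound exposure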). The conditions noted are these: HEK293T PPARd-UAS-bla, beta-lactamase FRET ratio, 18 h; 460 nm channel. The gist of the method:
(§1)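 Cell-based beta-lactamase assay in antagonist mode: 4000 HEK293T PPAR-delta-UAS-bla cells per well, 5 hr preincubation then 18 hr compound incubation at 37 C. IC50 obtained by Hill equation fitting.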

The target in assay [5] is Peroxisome proliferator-activated receptor delta (Homo sapiens) (UniProt Q03181). The description is as above. The gist of the method: as §1
The target in assay [6] is Vitamin D3 receptor (Homo sapiens) (UniProt P11473). Description: qHTS assay for small molecule antagonists of vitamin D receptor signaling (AID 588541).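 Also: receptor activated by calcitriol during compound treatment; series mostly up to about 77 µM; % is scaled to controls: 0 for no effect and ±100 for the full control effect.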 The procedure, abridged:
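Antagonist-mode beta-lactamase reporter assay: HEK293T VDR-UAS-bla cells were exposed to titrated compound alongside 1-alpha,25-dihydroxyvitamin D3 at 3 nM final for 16 h. Values were normalized to the 50 nM agonist control and DMSO basal, with IC50 and efficacy from Hill equation fits.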

Assay [7] is described as follows: qHTS assay for small molecule agonists of retinoid X receptor alpha signaling (AID 588544).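 As to activation: 0% = DMSO basal wells and 100% = reference agonist.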 The note with it: HEK293T RXRa-UAS-bla, beta-lactamase reporter, 18 h; 530 nm emission.
In assay [8] the target is Retinoic acid receptor RXR-alpha (Homo sapiens) (UniProt P19793). The assay is described as above.
In assay [9] the target is Thyroid hormone receptor beta (Homo sapiens) (UniProt P10828). Description: qHTS assay for small molecule agonists of thyroid hormone receptor beta signaling (AID 588545). The procedure, abridged:
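In this cell-based screen, titrated compounds act on HEK 293 cells held in medium with 2% charcoal/dextran FBS, NEAA and pyruvate for 18 hrs at 37 C. Responses are expressed relative to T3 (10 nM) as 100% and basal DMSO as 0%.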

The nature of assay [10]: qHTS assay for small molecule agonists of the antioxidant response element (ARE) signaling pathway (AID 651741; active = well fitted activation curve with a large enough effect in the signal ratio; the % refers to the signal ratio; also: % of control where 0% means no effect). The procedure, abridged: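 Seeding 2,000 ARE-bla HepG2 cells per well preceded a 5 h incubation at 37 C/5% CO2 and a 16 h compound exposure at 37 C. Beta-lactamase reporter activity was then quantified by fluorescence after 2 h with LiveBLAzer B/G FRET substrate.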

A short description of assay [11]: qHTS assay for small molecule activators of the p53 signaling pathway (AID 651743; active = well fitted activation curve with a large enough effect in the signal ratio, not every such curve was filed as active; the % refers to the signal ratio; also: series mostly up to about 92 µM; % of control where 0% means no effect). The conditions noted are these: HCT-116 p53RE-bla, beta-lactamase FRET ratio, 16 h; activation: stronger effect = higher value. The gist of the method: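 Screen for p53 pathway agonists uses stably transfected p53RE-bla HCT-116 cells, 4,000 per well, treated 16 h at 37 C with compounds in DMSO.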

Assay [12] can be described thus: qHTS assay for small molecule activators of the nuclear factor-kappa B (NF-kB) signaling pathway (AID 651749; active = well fitted activation curve with a large enough effect in the signal ratio; the % refers to the signal ratio; also: series mostly up to about 77 µM; % of control where 0% means no effect). The note with it: NF-kB-bla ME-180 cells, beta-lactamase FRET ratio, 16 h; activation: stronger effect = higher value. The gist of the method:
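Stably transfected ME-180 line; NF-kB response element upstream of beta-lactamase. Treatment: compound or DMSO, 16 hr. Detection: fluorescent FRET substrate.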

Assay [13] can be described thus: qHTS assay for environmental chemicals that activate the Aryl hydrocarbon Receptor (AhR) signaling pathway (AID 651777; active = well fitted curve in the direction sought with a large enough effect; an effect the other way counts as inactive or inconclusive; also: % of control where 0% means no effect; nearly all actives have a fitted effect of over 15% in size). The conditions noted are these: 1A2-DRE human hepatoma cells, luciferase, 24 h; activation: stronger effect = higher value. The gist of the method:
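1A2-DRE human hepatoma reporter line; 1,200 cells/well; cmpd or DMSO 24 h, 37 C/5% CO2; One-Glo 30 min RT; luciferase lum.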

Assay [14] concerns the target Peroxisome proliferator-activated receptor alpha (Homo sapiens) (UniProt Q07869). Description: qHTS assay for small molecule agonists of the peroxisome proliferator-activated receptor alpha (PPARalpha) signaling pathway (AID 651778; active = well fitted curve in the direction sought with a large enough effect; an effect the other way counts as inactive or inconclusive; also: % of control where 0% means no effect). The conditions noted are these: PathHunter PPARalpha complementation, chemiluminescence, 6 h; max response: stronger effect = higher value. The gist of the method:
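Chemiluminescence from complemented enzyme reported PPARalpha activation in cells after 6 hr of compound treatment at 37 C. The detection reagent was incubated for 60 min at room temperature, and compounds were scored as agonists.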

Assay [15] is described as follows: qHTS assay for small molecule agonists of the antioxidant response element (ARE) signaling pathway measured by Nrf2-dependant transcriptional activity (AID 720636; active = well fitted curve in the direction sought with a large enough effect in the repeat runs; an effect the other way counts as inactive or inconclusive;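 also: HepG2 cells with an ARE-driven luciferase reporter; % of control where 0% means no effect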). The procedure, abridged:
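Cells: ARE-luc HepG2 with Nrf2-responsive luciferase. Medium contained 1% dialyzed FBS. Compound exposure lasted 16 hr at 37 C and 5% CO2, followed by ONE-Glo luciferase detection.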

Assay [16] is described as follows: qHTS assay for small molecule agonists of the antioxidant response element (ARE) signaling pathway measured by Nrf2-dependant transcriptional activity - cell viability counter screen (AID 720653; active = well fitted curve in the direction sought with a large enough effect in the repeat runs; an effect the other way counts as inactive or inconclusive; also: % is scaled to controls: 0 for no effect and ±100 for the full control effect). The note with it: ARE-bla HepG2 viability, CellTiter-Glo ATP luminescence, 16 h; max response: stronger effect = lower value. The procedure, abridged:
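Cytotoxicity counter screen: intracellular ATP quantified by CellTiter-Glo luminescence in the same ARE-bla HepG2 plates, after 16 h compound exposure and a 2 h beta-lactamase substrate step.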

Assay [17] can be described thus: qHTS assay for cell viability of HEK293 cells (AID 743288; active = well fitted curve in the direction sought with a large enough effect; an effect the other way counts as inactive or inconclusive; also: % is scaled to controls: 0 for no effect and ±100 for the full control effect; nearly all actives have a fitted effect of over 50% in size). The note with it: ATP luminescence (CellTiter-Glo), 18 h; max response: stronger effect = lower value. The procedure, abridged: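 The Tox21 protocol used parental HEK293 cells treated for 18 h at 37 C with compounds delivered by pintool; ATP-coupled luminescence after 30 min at room temperature gave viability.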

Assay [18] can be described thus: qHTS assay for cell viability of the p53RE-bla HCT-116 cell line (AID 743292; active = well fitted curve in the direction sought with a large enough effect; an effect the other way counts as inactive or inconclusive; also: % is scaled to controls: 0 for no effect and ±100 for the full control effect; nearly all actives have a fitted effect of over 55% in size). The gist of the method:
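HCT-116 p53RE-bla cells seeded 4,000/well; 5 h at 37 C; compound (DMSO) added; 16 h at 37 C; CellTiter-Glo added, 30 min RT; luminescence read.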

For assay [19], the target named is Nuclear receptor subfamily 1 group I member 2 (Rattus norvegicus) (UniProt Q9R1A7). Briefly: qHTS assay for small molecule activators of the rat pregnane X receptor (rPXR) signaling pathway (AID 651751; call rule not given here; also: 0% is about no effect). The note with it: rPXR reporter cells, luciferase (One-Glo), 24 h.
Assay [20] in a line: qHTS assay for small molecule activators of the human pregnane X receptor (PXR) signaling pathway (AID 720659; call rule not given here; also: 0% is about no effect).
Assay [21] deals with Peroxisome proliferator-activated receptor gamma (Homo sapiens) (UniProt P37231). Briefly: qHTS assay for small molecule agonists of peroxisome proliferator-activated receptor gamma signaling (AID 588536; active = well fitted curve in the direction sought with a large enough effect in the signal ratio, with a control signal flat, not every such curve was filed as active; the % refers to the signal ratio;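 also: 0% = DMSO basal wells and 100% = rosiglitazone at 2 µM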). The gist of the method:
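HEK293 UAS-bla reporter line, 1% charcoal/dextran FBS; titration, 16 h, 37 C; CCF4 loading 2 h RT; fluorescence 460/530 nm. Normalized to rosiglitazone 2 uM = 100%, DMSO = 0%.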

The target is the same in assay [22]. Description: qHTS assay for small molecule antagonists of peroxisome proliferator-activated receptor gamma signaling (AID 588537; active = well fitted inhibition curve with a large enough effect in the signal ratio, with a control signal flat, not every such curve was filed as active; the % refers to the signal ratio;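 also: reporter cells co-stimulated with 50 nM rosiglitazone agonist during compound treatment; % of control where 0% means no effect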). The procedure, abridged: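 Inhibitors of agonist-stimulated UAS-bla reporter activity were sought in HEK293 cells; rosiglitazone (50 nM) defined full signal and DMSO baseline. Curves fitted to Hill model gave IC50 and efficacy.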

The target in assay [23] is Vitamin D3 receptor (Homo sapiens) (UniProt P11473). Briefly: qHTS assay for small molecule agonists of vitamin D receptor signaling (AID 588543).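 Also: 0% = DMSO basal and 100% = reference agonist control.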 The gist of the method:
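qHTS in agonist mode: compound titrations stimulate a VDR-driven β-lactamase reporter in HEK293T cells over 16 h at 37 °C. Response normalized to 50 nM 1α,25-dihydroxyvitamin D3 = 100%, DMSO = 0%; Hill fitting gives EC50 and maximal response.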

Assay [24] can be described thus: qHTS assay for small molecule antagonists of retinoid X receptor alpha signaling (AID 588546; active = well fitted inhibition curve with a large enough effect in the signal ratio, with a control signal flat, not every such curve was filed as active; the % refers to the signal ratio;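 also: cells stimulated with 9-cis-retinoic acid as agonist; % is scaled to controls: 0 for no effect and ±100 for the full control effect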). The note with it: HEK293T RXRa-UAS-bla, beta-lactamase ratio, antagonist mode; measured here: W530 green channel, cytotoxicity proxy. The procedure, abridged:
(§2)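 Beta-lactamase reporter inhibition, read as CCF4 fluorescence ratio (ex 405, em 460/530 nm) after 2 h at RT. HEK293T UAS-bla cells, 2500/well, were stimulated with 9-cis-RA at 500 or 100 nM final alongside test compound for 18 h at 37 C.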

Assay [25] concerns the target Retinoic acid receptor RXR-alpha (Homo sapiens) (UniProt P19793). The description is as above. The note with it: HEK293T RXRa-UAS-bla, beta-lactamase ratio, antagonist mode. The procedure, abridged:
as §2

The target in assay [26] is Thyroid hormone receptor beta (Homo sapiens) (UniProt P10828). Description: qHTS assay for small molecule antagonists of thyroid hormone receptor beta signaling (AID 588547; active = well fitted inhibition curve with a large enough effect in the signal ratio, with a control signal flat, not every such curve was filed as active; the % refers to the signal ratio). The conditions noted are these: TR-UAS-bla HEK293, beta-lactamase ratio, antagonist mode, 18 h. The gist of the method: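 Inhibition of T3-driven (0.4nM final) beta-lactamase reporter activity was measured over 0.59 nM to 92 uM compound after 18 h at 37 C. The cells were GripTite HEK293 TR-UAS-bla in charcoal/dextran-stripped serum, with CCF4 ratio read-out and IC50 from Hill fits.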
Chain of Thyroid hormone receptor beta (Homo sapiens) (P10828 whole entry, looked up): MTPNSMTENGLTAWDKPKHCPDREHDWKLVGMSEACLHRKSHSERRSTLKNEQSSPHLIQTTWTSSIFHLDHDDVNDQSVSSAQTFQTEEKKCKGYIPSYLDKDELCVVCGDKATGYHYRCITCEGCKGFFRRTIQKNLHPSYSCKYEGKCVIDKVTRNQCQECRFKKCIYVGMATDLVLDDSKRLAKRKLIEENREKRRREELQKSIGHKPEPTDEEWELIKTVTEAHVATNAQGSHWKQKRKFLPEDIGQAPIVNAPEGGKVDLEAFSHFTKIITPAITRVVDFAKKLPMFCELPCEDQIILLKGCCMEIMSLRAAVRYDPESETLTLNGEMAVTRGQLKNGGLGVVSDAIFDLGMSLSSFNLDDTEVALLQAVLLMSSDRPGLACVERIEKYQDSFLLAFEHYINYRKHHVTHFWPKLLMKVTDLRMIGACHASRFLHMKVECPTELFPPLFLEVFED

Chain of Peroxisome proliferator-activated receptor alpha (Homo sapiens) (Q07869 whole entry, looked up): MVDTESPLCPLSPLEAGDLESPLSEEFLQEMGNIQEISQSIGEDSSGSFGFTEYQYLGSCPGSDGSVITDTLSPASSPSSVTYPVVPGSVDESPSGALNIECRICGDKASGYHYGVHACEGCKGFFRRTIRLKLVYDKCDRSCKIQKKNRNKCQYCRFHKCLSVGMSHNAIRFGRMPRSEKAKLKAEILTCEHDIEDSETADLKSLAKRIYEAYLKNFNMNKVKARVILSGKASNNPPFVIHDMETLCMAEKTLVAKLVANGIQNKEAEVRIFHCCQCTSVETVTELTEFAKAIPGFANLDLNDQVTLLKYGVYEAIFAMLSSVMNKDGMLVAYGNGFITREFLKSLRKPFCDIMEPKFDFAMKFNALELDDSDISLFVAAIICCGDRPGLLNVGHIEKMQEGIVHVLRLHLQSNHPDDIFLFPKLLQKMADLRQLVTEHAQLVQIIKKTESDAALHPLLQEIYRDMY
Chain of Vitamin D3 receptor (Homo sapiens) (P11473 whole entry, looked up): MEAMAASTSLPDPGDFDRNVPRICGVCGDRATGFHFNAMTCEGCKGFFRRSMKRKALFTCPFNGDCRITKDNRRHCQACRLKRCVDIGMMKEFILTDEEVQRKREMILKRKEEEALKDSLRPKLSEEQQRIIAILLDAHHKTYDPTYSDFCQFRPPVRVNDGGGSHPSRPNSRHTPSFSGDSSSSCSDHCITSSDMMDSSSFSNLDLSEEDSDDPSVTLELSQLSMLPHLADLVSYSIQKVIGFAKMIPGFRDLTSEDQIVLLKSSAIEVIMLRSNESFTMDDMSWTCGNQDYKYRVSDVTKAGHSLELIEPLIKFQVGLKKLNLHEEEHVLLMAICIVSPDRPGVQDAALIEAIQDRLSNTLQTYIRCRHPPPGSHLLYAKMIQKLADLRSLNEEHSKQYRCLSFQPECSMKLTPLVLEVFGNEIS
Chain of Glucocorticoid receptor (Homo sapiens) (P04150 whole entry, looked up): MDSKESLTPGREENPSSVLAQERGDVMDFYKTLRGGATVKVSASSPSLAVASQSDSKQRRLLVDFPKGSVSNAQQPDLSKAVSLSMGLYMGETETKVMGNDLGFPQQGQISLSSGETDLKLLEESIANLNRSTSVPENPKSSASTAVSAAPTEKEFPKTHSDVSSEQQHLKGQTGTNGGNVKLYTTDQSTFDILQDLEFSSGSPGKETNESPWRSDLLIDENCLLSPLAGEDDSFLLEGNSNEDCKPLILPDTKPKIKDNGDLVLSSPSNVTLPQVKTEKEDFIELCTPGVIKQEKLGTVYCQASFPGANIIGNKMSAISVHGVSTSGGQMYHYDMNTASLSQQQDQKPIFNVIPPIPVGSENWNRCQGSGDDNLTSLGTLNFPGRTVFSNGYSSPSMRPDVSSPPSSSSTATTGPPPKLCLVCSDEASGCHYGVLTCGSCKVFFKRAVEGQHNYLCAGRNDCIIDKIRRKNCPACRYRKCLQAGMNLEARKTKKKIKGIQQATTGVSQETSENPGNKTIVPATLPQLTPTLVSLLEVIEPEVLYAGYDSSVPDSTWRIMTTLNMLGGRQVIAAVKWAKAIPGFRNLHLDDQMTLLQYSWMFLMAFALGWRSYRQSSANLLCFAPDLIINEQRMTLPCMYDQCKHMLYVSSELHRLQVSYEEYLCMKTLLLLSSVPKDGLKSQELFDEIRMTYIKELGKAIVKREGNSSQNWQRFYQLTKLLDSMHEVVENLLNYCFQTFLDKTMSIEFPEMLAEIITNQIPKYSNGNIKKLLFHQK
Chain of Retinoic acid receptor RXR-alpha (Homo sapiens) (P19793 whole entry, looked up): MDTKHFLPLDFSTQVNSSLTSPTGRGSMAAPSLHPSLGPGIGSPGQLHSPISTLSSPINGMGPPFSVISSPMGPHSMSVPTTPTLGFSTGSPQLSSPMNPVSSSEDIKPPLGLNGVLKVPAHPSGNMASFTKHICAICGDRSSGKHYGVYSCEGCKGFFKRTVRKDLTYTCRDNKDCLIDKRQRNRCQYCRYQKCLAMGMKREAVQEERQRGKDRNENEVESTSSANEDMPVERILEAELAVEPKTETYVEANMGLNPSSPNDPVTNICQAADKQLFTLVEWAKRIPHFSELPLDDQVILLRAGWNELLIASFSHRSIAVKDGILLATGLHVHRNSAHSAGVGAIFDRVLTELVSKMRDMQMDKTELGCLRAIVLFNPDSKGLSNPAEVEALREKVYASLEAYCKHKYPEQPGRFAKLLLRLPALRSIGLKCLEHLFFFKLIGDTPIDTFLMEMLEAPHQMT
Chain of Peroxisome proliferator-activated receptor delta (Homo sapiens) (Q03181 whole entry, looked up): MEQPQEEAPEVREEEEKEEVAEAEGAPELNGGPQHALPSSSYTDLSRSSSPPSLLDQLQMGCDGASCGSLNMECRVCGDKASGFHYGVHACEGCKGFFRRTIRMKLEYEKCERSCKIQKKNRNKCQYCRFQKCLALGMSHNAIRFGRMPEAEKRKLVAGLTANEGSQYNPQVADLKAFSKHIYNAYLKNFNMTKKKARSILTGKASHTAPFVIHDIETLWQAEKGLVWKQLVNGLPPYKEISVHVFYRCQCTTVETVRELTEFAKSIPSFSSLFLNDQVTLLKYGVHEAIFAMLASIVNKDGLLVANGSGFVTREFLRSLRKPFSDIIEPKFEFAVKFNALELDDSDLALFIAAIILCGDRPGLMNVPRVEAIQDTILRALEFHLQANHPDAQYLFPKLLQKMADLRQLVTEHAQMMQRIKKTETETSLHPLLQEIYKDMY
Chain of Peroxisome proliferator-activated receptor gamma (Homo sapiens) (P37231 whole entry, looked up): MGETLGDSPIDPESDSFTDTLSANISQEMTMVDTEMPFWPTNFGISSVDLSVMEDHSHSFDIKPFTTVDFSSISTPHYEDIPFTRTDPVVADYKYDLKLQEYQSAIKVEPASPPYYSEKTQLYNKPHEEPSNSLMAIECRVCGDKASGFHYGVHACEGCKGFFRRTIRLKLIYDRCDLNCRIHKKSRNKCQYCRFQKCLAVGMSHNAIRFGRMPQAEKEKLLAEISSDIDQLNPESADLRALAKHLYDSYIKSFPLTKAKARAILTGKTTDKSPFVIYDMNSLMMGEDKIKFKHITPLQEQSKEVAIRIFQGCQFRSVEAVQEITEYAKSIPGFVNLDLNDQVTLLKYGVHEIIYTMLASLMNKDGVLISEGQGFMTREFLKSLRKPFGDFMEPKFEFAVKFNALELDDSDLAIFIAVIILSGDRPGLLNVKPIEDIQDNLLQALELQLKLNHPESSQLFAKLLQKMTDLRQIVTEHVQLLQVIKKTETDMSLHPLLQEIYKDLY
Chain of Nuclear receptor subfamily 1 group I member 2 (Rattus norvegicus) (Q9R1A7 whole entry, looked up): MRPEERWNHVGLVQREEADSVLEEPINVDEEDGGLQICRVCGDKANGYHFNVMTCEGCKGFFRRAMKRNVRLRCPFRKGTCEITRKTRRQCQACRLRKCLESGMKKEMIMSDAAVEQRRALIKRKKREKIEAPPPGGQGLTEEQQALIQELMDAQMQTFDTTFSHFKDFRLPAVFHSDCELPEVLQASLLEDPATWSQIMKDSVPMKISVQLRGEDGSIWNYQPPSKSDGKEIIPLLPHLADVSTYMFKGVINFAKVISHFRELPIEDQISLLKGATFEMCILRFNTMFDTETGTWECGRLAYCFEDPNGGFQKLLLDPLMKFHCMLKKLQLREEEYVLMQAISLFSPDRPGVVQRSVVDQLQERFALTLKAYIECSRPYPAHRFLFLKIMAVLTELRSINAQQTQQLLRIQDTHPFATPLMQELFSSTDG

In the case of `CCCSC(=O)N(CCC)CCC`, the activation in [1] is -2.67% (inactive); in assay [11], 5.3% (inactive); in assay [12], 0.695% (inactive); in assay [13], 1.67% (inactive). Also, the Potency entry in assay [2], in assay [5], in assay [6], in assay [8], in assay [9] and in assay [10] was “inactive” each time. Further, the Potency entry in [15] and in assay [18] was “inactive” in each case. Besides, the molecule was classed as inactive in [3] and in assay [20]. Moreover, the max response in assay [4] is 26.4%; in assay [7], -0.108%; in assay [14] it was -0.593% (inactive); in [16], -2.88% (inactive); in [17], -7.74% (inactive); in [19], 1.18% (inactive).

Turning to `Cc1cccc(C(=O)O)c1`, the outcome in assay [3] was inactive.

For `CCCCCCCCCCCCN(C)C`, the Potency entry in [2], in [5], in assay [21], in assay [22], in [6] and in assay [8] was “inactive” throughout. For the same molecule, the Potency result in assay [9], in assay [10] and in assay [18] was “inactive” each time. Besides, the molecule was classed as inactive in assay [3], in assay [23] and in assay [20]. The max response in [4] was -18.8%; in [7], -10.4%; in [24], 1.32%; in assay [25], -14.3% (inactive); in [14], -1.36% (inactive); in assay [16], -0.69% (inactive). Also, the max response in [19] is -0.417% (inactive). In addition, the activity change % (negative = inhibition) in [26] was -6.18% (inactive). Moreover, the activation in assay [11] was 0.386% (inactive); in [13], -2.66% (inactive).

Consider `CC/C(=N\OC/C=C/Cl)C1=C(O)CC(C2CCOCC2)CC1=O` (configuration not stated), for which the Potency entry in assay [2], in [5], in assay [21], in [22], in [6] and in assay [8] was “inactive” each time. Moreover, the Potency result in [9], in assay [15] and in assay [18] was “inactive” each time. Further, the call in [3] and in assay [20] was inactive. Also, the max response in [4] is 17.7%; in [7], -4.82%; in assay [24], 0.449%; in assay [25], 3.36% (inactive); in [14] it was -0.709% (inactive); in assay [16], 1.41% (inactive). Besides, in assay [17], the max response is 3.9% (inactive). The activity change % (negative = inhibition) in assay [26] was -7.66% (inactive). The activation in assay [11] is -3.67% (inactive); in [12], -1.9% (inactive); in assay [13], 0.936% (inactive).

For the molecule `CS(=O)(=O)c1ccc(Cl)cc1`, the call in [3] was inactive.

`O=C(c1ccc(Cl)cc1)c1ccc(Cl)cc1`: the molecule was called inactive in assay [3].

`CCOc1cc(Oc2ccc(C(F)(F)F)cc2Cl)ccc1[N+](=O)[O-]`: the Potency result in assay [2], in assay [9] and in [15] was “inactive” throughout. For the same molecule, the call in [3] was inactive. In addition, the max response was -9.67% in assay [24], -3.17% (inactive) in assay [25] and -9.09% (inactive) in assay [16]. Further, the values for the activation in assay [11] and in assay [13] were 3.72% (inactive) and 3.8% (inactive), respectively.

With `OC(c1ccc(Cl)cc1)(c1cncnc1)c1ccccc1Cl` (configuration not stated), the activation in assay [1] was -10.1% (inactive); in assay [11], -2.63% (inactive); in assay [13] it was 2.31% (inactive). Further, the call in assay [3] and in assay [23] was inactive. Moreover, the max response in assay [4] is 31.8%; in [24], 8.06%; in assay [25] it was -39.6% (inactive); in assay [14] it was -4.62% (inactive); in assay [16], -4.24% (inactive); in [17], -17.1% (inactive). The Potency entry in [5], in assay [9], in [15] and in assay [18] was “inactive” in each case. In assay [26], the activity change % (negative = inhibition) is 5.6% (inactive).
